Bioassay records (PubChem BioAssay)
SW480 rereplic – induces DNA re-replication in SW480 colon adenocarcinoma cells | Potency, µM (titrated, usually from 46.1 µM), for inactives: at the highest dose re-replication activation, most hits filed as activators | SW480 DNA re-replication, Hoechst DNA content imaging, 48 h | 340,000 compounds, 1.8% hits; further: % of control where 0% means no effect; nearly all actives have a fitted effect of over 55% in size
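Cells (250 per well) received 23 nL compound or DMSO by pin tool and were kept 48 hr at 37 C, 5% CO2. Nuclei were then stained with Hoechst for 40 min and scanned for DNA content.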
ELG1 repair inh – blocks ELG1-dependent DNA repair in HEK293T cells; HEK293T ELG1-luciferase reporter, luminescence, 16 h; DNA damage induced by 5-fluorouridine; Potency, µM (top dose mostly 46.1 µM), for the others: at the highest dose activity change, negative = inhibition, usual class: inhibitors; 330,000 compounds, 2.3% hits; further: on the % scale 0 is the no-effect control and ±100 the full control effect; nearly all actives have a fitted effect of over 55% in size
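In this reporter screen, reduction of luminescence relative to DMSO vehicle indicated activity. Compounds and 5-fluorouridine were added together to 2,000 cells per well, incubated for 16 hr at 37 °C, then developed with ONE-Glo.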
KB-V1 cytotox – KB-V1 MDR subline cytotoxicity. KB-V1 MDR cells viability, CellTiter-Glo, 72 h. 400,000 compounds, 3.4% hits. Potency, µM (titrated, usually from 46.1 µM), usual class: cytotoxic; further: on the % scale 0 is the no-effect control and ±100 the full control effect; nearly all actives have a fitted effect of over 60% in size
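Cytotoxicity toward P-gp-expressing KB-V1 cells was determined as loss of CellTiter-Glo luminescence after 72 h at 37 degrees C. Compounds were tested in quantitative HTS format across a concentration range, with curves fitted to normalized data.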
KB-3-1 cytotox – KB-3-1 parental cell cytotoxicity; KB-3-1 viability, CellTiter-Glo ATP luminescence, 72 h; Potency, µM (series often up to 46.1 µM), usual class: cytotoxic; 400,000 compounds, 1.4% hits; further: on the % scale 0 is the no-effect control and ±100 the full control effect; nearly all actives have a fitted effect of over 60% in size
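Cytotoxicity measured as CellTiter-Glo luminescence after 72 h at 37 C. Compound titrations were pinned onto drug-naive KB-3-1 parental adenocarcinoma cells grown in DMEM with 10% FBS, and normalized data fitted to concentration-response curves.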
MCF10A rerep – DNA re-replication induction in MCF 10a cells. Potency, µM (titrated, usually from 46.1 µM), without a hit: at the top dose activity, positive = re-replication, most hits filed as activators. MCF 10A DNA re-replication, Hoechst nuclear intensity, 48 h. 350,000 compounds, 2.9% hits; further: % of control where 0% means no effect; nearly all actives have a fitted effect of over 50% in size
* hit, by the source's call; i = inactive; ? = inconclusive; / = no result given; [ ] = dose if it differs, or a comment. This is a sample that favours compounds with a hit; in the whole collection about 8.1% have one here. The call rests on the fitted dose curve; in most records, active means well fitted curve in the direction sought with a large enough effect; inconclusive means small, poorly fitted or top-dose-only effect, or another doubt; inactive means no such curve, though single readings can be large; an effect the other way counts as inactive or inconclusive. Potency means the concentration at half of the fitted maximal effect.

SMILES	SW480 rereplic	ELG1 repair inh	KB-V1 cytotox	KB-3-1 cytotox	MCF10A rerep
O=C(NCc1ccccn1)[C@@H]1CCCN1C(=O)[C@@H]1CCCN1	/	/	i	?	/
COc1ccccc1CNc1cc(-c2ccccc2)ccc1OC	9%	3%	?	i	?
O=C(COC(=O)CNC(=O)c1ccccc1Cl)Nc1cc(C(F)(F)F)ccc1Cl	4%	25%	i	i	15µM*
Cc1ccc(C(=O)NNC(=O)c2ccc(S(=O)(=O)N3CCCCC3)cc2)cc1	16µM*	9%	i	i	?
CCOC(=O)C1(CCc2ccccc2)CCN(C(=O)c2occc2C)CC1	1.6µM*	?	?	i	-12%
COC(=O)c1ccc(COc2ccccc2/C=C(\C#N)C(=O)Nc2ccc(C)cc2C)cc1	15%	?	?	i	?
COc1ccc(C)cc1NC(=O)c1ccc(=O)n(Cc2ccccc2)c1	/	/	i	i	/
Oc1cc2c(cc1O)[C@@H](c1ccccc1)CNCC2	19%	11%	i	i	18µM*
COc1cc(C(=O)NC2CCCc3ccccc32)cc(OC)c1C (stereo not drawn)	0%	-2%	i	i	1%
COc1ccc(NC(=O)CSc2nc(-c3cccs3)cc(C(F)(F)F)n2)c(OC)c1	/	/	i	i	/
O=C(NCc1ccc(Cl)cc1)C(=O)Nc1ccc(Br)cc1	/	/	i	i	/
COc1ccc(C(=O)NCCN2C(=O)S/C(=C\c3cccnc3)C2=O)c(OC)c1OC	1%	?	15µM*	i	23%
CN1C/C(=C/c2ccncc2)C(=O)/C(=C/c2ccncc2)C1	23µM*	?	i	i	?
COc1ccc([C@H]2N[C@]3(CCCN(Cc4ccc(Br)cc4)C3=O)[C@H]3C(=O)N(C)C(=O)[C@@H]23)cc1	/	/	i	i	/
COc1ccc(C(=O)Nc2nc3c(s2)Cc2c(Br)ccc(OC)c2-3)cc1OC	/	/	i	?	/
COc1cc(SC)ccc1C(=O)Nc1cc(C)c(OCC(=O)N2CCOCC2)c(C)c1	9%	15µM*	?	i	2%
Cc1ccc(S(=O)(=O)Nc2ccc3c(c2)nc(CCN2CCN(c4ccccn4)CC2)n3C)cc1	1µM*	-14%	i	i	-4%
CN(CC(=O)Nc1cccc(Cl)c1)S(=O)(=O)c1ccc2[nH]c3c(c2c1)CCCC3	/	/	i	i	/
Cc1ccccc1/C=c1\s/c(=C\C(=O)C(C)(C)C)[nH]c1=O	?	?	?	?	16µM*
O=C(c1ccco1)N1CCN(C(c2ccc(Cl)cc2)c2nnnn2Cc2ccccc2)CC1 (stereo not drawn)	-3%	?	16µM*	?	14%
Cc1ccc(F)cc1NC(=O)/C=C/c1ccc(S(=O)(=O)N2CCOCC2)cc1	0%	23µM*	i	i	2%
COc1ccc(-c2cn3nc(N4CCCC(C(=O)NCc5ccc(Cl)cc5)C4)sc3n2)cc1 (stereo not drawn)	/	/	i	?	/
O=C(NN=C1CCCC1)c1[nH]c2ccc(Cl)cc2c1-c1ccccc1	?	?	?	i	2.9µM*
Cc1nc(-c2cccc(NC(=O)c3cccc(S(=O)(=O)N4CCCC4)c3)c2)cs1	-23%	18µM*	i	?	5%
CN(C(=O)CSc1nc2ccccc2n1CC(=O)N(C)C1CCCCC1)c1ccccc1	/	/	i	i	/
SMILES	SW480 rereplic	ELG1 repair inh	KB-V1 cytotox	KB-3-1 cytotox	MCF10A rerep
CN(C)C(=O)c1ccc(-c2n[nH]c(=O)c3ccccc23)cc1	-2%	?	i	i	0.82µM*
O=C(N/N=C/c1ccc[nH]1)c1c[nH]c2ccccc12	7.3µM*	?	i	i	11%
O=[N+]([O-])c1ccccc1CNCCCCCO	4%	6%	i	i	1%
C=CCC[C@@H](Cc1ccc(F)cc1)C(=O)OC[C@@H](NC(=O)[C@H](CC=C)CC(=O)N(CCO)Cc1ccccc1)c1ccccc1	3%	?	?	?	27%
CN1C(=O)c2ccccc2Sc2ccc(NC(=O)N3CCN(c4ccccc4F)CC3)cc21	/	/	i	i	/
CC(C)N(C(=O)COc1ccc(Br)cc1Cl)C(C)C	-8%	-20%	15µM*	i	13%
Cc1cccc(Cn2c(NCC(C)O)nc3c2c(=O)n(C)c(=O)n3C)c1 (stereo not drawn)	1%	15µM*	i	i	9%
COc1cccc(NC(=O)N(Cc2cc3cc(C)cc(C)c3[nH]c2=O)CC2COCCO2)c1 (stereo not drawn)	0%	7.3µM*	i	i	12%
CCC(C)NC(=O)CCc1nnc2ccc(N3CCC(C)CC3)nn12 (stereo not drawn)	5%	0%	i	i	6%
Cc1nc2c(ccc3nc(NC(=O)C(c4ccccc4)c4ccccc4)sc32)s1	9%	?	i	i	16µM*
CCOC(=O)Cc1csc(NC(=O)COc2ccc(N(C)S(=O)(=O)c3cccs3)cc2)n1	-8%	18µM*	i	i	1%
O=C1c2cc(Cl)ccc2OC2(CCNCC2)C12CC(c1ccc(Cl)cc1)=NO2 (stereo not drawn)	-38%[9.22 µM]	14%	i	i	-4%
CSCCC(NS(=O)(=O)c1ccc(C)cc1)C(=O)N1CCCCCCC1 (stereo not drawn)	-3%	1%	16µM*	i	-3%
CC1=CC(=C(c2ccc(N)cc2)c2ccc(N)cc2)C=CC1=N	-3%	/	?	2.3µM*	6%
CC(C)NC(=O)Cn1c(SCC(=O)N2CCCCCC2)nc2ccccc21	-6%	-12%	15µM*	i	-5%
O=C(/C=C/c1cc2ccccc2o1)c1ccccc1O	5%	?	i	i	?
Cc1cc(C)c2c(CC(=O)N3CCN(c4cccc(Cl)c4)CC3)coc2c1	/	/	?	i	/
NS(=O)(=O)c1ccc(NC(=O)COC(=O)C2CC2)cc1	-5%	1%	i	i	-26%
COc1ccc2nc(SCC(=O)N3CC(=O)Nc4ccccc43)c(C#N)cc2c1	5µM*	16µM*	?	2.6µM*	2.8µM*
c1ccc(N2CCOCCOCCOCCOCCOCC2)cc1	-1%	0%	i	i	-3%
O=C(CN(c1ccccc1F)S(=O)(=O)c1ccccc1)NC1CCCCCC1	1%	-4%	4.6µM*	i	-1%
Cc1[nH]c2ccccc2c1C(=O)C(=O)N1CCN(c2cccc(Cl)c2)CC1	?	-6%	i	?	21µM*
O=C(C[n+]1ccc(Cc2ccccc2)cc1)Nc1ccc([N+](=O)[O-])cc1Cl	11%	-7%	i	i	?
Cc1ccc(-c2nc3c(c(=O)[nH]c(=O)n3Cc3ccccc3)n2Cc2ccccc2)o1	?	?	?	i	?
